Our source for the inhibition and activation values is PubChem BioAssay.

The target in test [1] is Sphingosine 1-phosphate receptor 4 (Homo sapiens) (UniProt O95977). Nature of the test: blockers of human S1P4 signalling – cell-based, confirmation (AID 1524; in the data active = inhibition above about 30%). As to conditions: S1P4-expressing cell line, antagonist mode, reporter read-out; at 4.98 µM; active compounds read high.
For test [2], the target named is Sphingosine 1-phosphate receptor 1 (Homo sapiens) (UniProt P21453). Briefly: blockade of human S1P1 receptor – cell-based, counter-screen for S1P4 antagonist project (AID 1564; in the data active = inhibition above about 40%;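 also: receptor stimulated with S1P near its EC80; 0% = agonist stimulated wells and 100% = vehicle only wells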). As to conditions: cell-based S1P1 antagonist counterscreen, at 4.98 µM, active compounds read high. On the technique in general: The purpose of a counterscreen is to sort out artefacts and off-target activity.
Sequence of Sphingosine 1-phosphate receptor 1 (Homo sapiens) (P21453 whole entry, looked up): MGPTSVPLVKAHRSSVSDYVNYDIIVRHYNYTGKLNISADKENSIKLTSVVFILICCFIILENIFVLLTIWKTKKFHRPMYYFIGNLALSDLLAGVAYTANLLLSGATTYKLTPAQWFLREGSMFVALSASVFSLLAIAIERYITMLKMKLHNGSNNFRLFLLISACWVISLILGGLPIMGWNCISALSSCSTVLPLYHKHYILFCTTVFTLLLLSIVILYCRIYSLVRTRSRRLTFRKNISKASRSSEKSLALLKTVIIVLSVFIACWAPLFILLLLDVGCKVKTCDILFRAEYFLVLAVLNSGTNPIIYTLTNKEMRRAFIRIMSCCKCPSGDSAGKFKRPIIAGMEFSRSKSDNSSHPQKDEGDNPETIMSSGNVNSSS

Test [3] concerns the target Peroxisome proliferator-activated receptor gamma (Homo sapiens) (UniProt P37231). Nature of the test: retested PPARg-SRC-2 recruitment enhancers – biochemical, HTS, confirmation (AID 1297; in the data active = activation above about 22%;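 also: 0% = vehicle alone and 100% = reference agonist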). As to conditions: biochemical SRC-2 recruitment by PPARgamma; at 8 µM; active compounds read high.
Test [4] has the same target. Nature of the test: retest of SRC-1 recruitment enhancers for PPARgamma – biochemical, confirmation (AID 1300; in the data active = activation above about 20%;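 also: 0% = vehicle wells and 100% = reference agonist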). The settings on record: PPARgamma–SRC-1 coactivator recruitment biochemical assay; at 8 µM; active compounds read high.
Test [5] has as its target Peroxisome proliferator-activated receptor gamma (Homo sapiens) + Nuclear receptor coactivator 3 (Homo sapiens) (UniProt P37231+Q9Y6Q9). Briefly: agonists promoting SRC-3 binding to PPARgamma – biochemical, confirmation (AID 1301).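 Also: 0% = vehicle wells and 100% = reference agonist.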 As to conditions: biochemical PPARgamma-SRC-3 coactivator recruitment, agonist mode; at 8 µM; active compounds read high.
Test [6] deals with Protein-arginine deiminase type-4 (Homo sapiens) (UniProt Q9UM07). Nature of the test: protein arginine deiminase 4 blockade, retest – biochemical, fluorescence polarization, confirmation (AID 488796;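 active = mean inhibition across replicates above the hit cutoff set by the earlier primary screen, cut at about 15% in these data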;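 also: inhibitors block active-site labeling by the probe so polarization falls; 0% = PAD4 with probe and DMSO and 100% = probe without PAD4 enzyme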). As to conditions: recombinant PAD4, RCA probe fluorescence polarization; at 6.36 µM; active compounds read high. In general terms: Polarisation of emitted light reports the rotation of a fluorescent probe.
Sequence of Protein-arginine deiminase type-4 (Homo sapiens) (Q9UM07 whole entry, looked up): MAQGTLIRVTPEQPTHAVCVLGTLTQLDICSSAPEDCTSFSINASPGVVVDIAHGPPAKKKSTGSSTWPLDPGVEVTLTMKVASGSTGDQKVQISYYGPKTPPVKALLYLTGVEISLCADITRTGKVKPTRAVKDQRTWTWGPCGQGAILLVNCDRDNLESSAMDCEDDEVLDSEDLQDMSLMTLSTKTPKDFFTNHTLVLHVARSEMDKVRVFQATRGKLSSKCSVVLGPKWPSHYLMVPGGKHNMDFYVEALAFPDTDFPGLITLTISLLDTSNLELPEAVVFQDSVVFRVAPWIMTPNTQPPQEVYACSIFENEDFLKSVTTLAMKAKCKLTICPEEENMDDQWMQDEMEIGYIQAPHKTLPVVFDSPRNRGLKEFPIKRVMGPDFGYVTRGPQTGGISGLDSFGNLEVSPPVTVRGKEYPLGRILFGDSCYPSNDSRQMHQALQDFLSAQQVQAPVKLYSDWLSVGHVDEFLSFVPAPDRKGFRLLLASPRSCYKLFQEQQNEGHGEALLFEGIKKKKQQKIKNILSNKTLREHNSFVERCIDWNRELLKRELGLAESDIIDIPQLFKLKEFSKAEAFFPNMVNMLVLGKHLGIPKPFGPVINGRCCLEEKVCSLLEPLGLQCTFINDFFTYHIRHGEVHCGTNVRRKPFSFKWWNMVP

Test [7] addresses Serine protease HTRA1 (Homo sapiens) (UniProt Q92743). Nature of the test: confirming inhibition of human HTRA1 – biochemical, fluorescence polarization, confirmation (AID 540248;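 active = mean inhibition over three repeats above a set limit taken from the earlier primary screen, cut at about 37% in these data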;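 also: 0% = HTRA1 with DMSO and 100% = wells lacking HTRA1; inhibitors block probe binding so polarization drops and inhibition rises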). As to conditions: recombinant HTRA1, FP-rhodamine activity-based probe, at 5.96 µM, active compounds read high.
The target in test [8] is (Lyso)-N-acylphosphatidylethanolamine lipase (Mus musculus) (UniProt Q8VD66). Nature of the test: mouse ABHD4 hydrolase blockers, triplicate – biochemical, fluorescence polarization, confirmation (AID 720658;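 active = mean inhibition across replicates above the hit cutoff set in the primary screen, cut at about 30% in these data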;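 also: 0% = wild-type ABHD4 with DMSO and 100% = catalytically dead S159A mutant with DMSO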). The settings on record: purified mABHD4, FP-Rh probe fluorescence polarization; at 8.92 µM; active compounds read high.
Sequence of (Lyso)-N-acylphosphatidylethanolamine lipase (Mus musculus) (Q8VD66 whole entry, looked up): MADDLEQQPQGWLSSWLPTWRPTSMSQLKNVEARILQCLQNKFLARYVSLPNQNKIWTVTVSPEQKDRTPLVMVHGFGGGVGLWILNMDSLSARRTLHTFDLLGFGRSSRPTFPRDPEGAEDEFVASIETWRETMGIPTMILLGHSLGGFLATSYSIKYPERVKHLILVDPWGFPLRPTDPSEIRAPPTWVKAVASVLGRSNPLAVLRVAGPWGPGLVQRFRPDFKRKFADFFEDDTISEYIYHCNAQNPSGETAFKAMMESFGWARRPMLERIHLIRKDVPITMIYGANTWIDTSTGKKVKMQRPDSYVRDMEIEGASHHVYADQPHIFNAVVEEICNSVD

The other results are listed elsewhere or left out. A number with no mark means an inactive call. Activity calls are given as the source filed them. Rule as the data show it, unless noted: active = activation above about 24%; inactive = the rest.

Sequence of Sphingosine 1-phosphate receptor 4 (Homo sapiens) (O95977 whole entry, looked up): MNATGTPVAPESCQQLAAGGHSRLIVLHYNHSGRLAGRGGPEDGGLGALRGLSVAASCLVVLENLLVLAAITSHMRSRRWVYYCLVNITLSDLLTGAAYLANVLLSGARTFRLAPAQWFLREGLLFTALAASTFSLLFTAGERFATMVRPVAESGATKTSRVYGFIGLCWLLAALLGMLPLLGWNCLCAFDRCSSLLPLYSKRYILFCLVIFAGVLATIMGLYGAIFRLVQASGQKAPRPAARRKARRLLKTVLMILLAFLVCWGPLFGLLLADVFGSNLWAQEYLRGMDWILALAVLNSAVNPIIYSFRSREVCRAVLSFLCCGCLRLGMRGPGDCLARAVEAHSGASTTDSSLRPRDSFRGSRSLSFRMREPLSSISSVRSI
Sequence of Peroxisome proliferator-activated receptor gamma (Homo sapiens) (P37231 whole entry, looked up): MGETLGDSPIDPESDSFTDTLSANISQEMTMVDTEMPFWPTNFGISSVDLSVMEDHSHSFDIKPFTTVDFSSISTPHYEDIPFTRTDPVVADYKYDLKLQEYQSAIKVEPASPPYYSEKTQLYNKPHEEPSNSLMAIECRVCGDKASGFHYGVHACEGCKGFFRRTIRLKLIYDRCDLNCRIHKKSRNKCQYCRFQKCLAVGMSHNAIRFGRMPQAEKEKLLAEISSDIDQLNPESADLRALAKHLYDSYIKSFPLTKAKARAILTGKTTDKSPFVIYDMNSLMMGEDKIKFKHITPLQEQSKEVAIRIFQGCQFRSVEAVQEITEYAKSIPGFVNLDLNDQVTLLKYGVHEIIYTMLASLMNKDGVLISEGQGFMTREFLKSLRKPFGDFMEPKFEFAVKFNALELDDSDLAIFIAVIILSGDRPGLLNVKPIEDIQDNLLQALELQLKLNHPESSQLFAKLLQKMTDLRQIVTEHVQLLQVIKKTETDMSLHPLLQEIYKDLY
Sequence of Peroxisome proliferator-activated receptor gamma (Homo sapiens) + Nuclear receptor coactivator 3 (Homo sapiens) (P37231 whole entry, looked up): as above
Sequence of Peroxisome proliferator-activated receptor gamma (Homo sapiens) + Nuclear receptor coactivator 3 (Homo sapiens) (Q9Y6Q9 whole entry, looked up): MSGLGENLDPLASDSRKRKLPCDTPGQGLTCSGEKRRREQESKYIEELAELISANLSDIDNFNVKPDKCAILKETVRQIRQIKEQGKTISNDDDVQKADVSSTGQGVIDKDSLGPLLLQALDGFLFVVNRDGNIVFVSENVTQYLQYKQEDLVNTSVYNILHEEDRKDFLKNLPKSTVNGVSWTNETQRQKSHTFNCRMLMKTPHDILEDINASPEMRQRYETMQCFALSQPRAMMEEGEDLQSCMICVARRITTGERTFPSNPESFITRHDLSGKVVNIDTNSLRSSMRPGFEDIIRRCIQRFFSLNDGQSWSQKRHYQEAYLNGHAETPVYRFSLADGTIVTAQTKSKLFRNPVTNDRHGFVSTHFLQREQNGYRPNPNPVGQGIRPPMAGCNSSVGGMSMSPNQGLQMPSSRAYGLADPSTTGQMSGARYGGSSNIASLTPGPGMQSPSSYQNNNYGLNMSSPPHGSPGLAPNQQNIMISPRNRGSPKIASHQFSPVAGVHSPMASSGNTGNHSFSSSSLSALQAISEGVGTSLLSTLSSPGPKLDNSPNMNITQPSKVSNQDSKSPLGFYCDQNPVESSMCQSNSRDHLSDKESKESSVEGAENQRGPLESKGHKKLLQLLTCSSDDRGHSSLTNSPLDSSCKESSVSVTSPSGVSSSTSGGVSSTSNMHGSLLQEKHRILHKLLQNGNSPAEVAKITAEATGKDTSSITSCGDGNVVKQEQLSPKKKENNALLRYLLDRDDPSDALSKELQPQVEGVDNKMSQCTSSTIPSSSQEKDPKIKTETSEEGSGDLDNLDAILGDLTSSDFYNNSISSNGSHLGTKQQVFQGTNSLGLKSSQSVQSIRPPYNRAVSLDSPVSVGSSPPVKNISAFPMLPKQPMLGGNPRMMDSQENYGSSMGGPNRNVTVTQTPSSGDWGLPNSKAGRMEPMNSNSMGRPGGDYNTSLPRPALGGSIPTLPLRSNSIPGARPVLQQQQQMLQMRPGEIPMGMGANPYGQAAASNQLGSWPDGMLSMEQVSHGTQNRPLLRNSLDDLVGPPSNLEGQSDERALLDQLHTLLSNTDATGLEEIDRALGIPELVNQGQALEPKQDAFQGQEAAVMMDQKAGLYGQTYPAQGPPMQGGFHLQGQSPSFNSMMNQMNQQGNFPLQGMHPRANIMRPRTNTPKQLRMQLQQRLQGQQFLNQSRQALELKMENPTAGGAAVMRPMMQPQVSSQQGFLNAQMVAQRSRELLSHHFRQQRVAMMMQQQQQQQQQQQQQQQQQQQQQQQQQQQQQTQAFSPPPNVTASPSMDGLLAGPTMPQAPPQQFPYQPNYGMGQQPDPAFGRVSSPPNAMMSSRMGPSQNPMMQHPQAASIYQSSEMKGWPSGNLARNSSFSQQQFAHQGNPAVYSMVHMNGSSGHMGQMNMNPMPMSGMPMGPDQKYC

On to `CNc1ccc(SC#N)cc1`, for which the inhibition in test [1] is 8.17%; in test [2], -1.31%.
`Fc1ccc(COc2cccc(-c3n[nH]c(=S)o3)c2)cc1`: the activation in test [3] was 51.6% (active); in test [4], 39.9% (active); in test [5], 34% (active).
As for `CCN(/N=C/c1ccc(N(C)C)cc1)c1nc2ccccc2[nH]1`, the figures for the activation in test [3], in test [4] and in test [5] were 9.9%, 6.2% and 6.08%, respectively.
With `O=C(/C=C/c1ccc(Cl)cc1Cl)c1cccnc1`, the inhibition was 43.4% (active) in test [1] and 23.6% in test [2].
For `COC(=O)c1ccccc1SC1CC(=O)N(c2cccc(C)c2)C1=O` (stereo not given), the activation is 0.78% in test [3], -2.36% in test [4] and 10.9% in test [5].
As for `Nc1ccc(Nc2ccccc2)cc1`, the figures for the activation in test [3], in test [4] and in test [5] were 10.1%, 5.63% and 6.91%, respectively. Also, the inhibition in test [6] is 6.93%; in test [7], 54.5% (active); in test [8], 36.4% (active).
In the case of `CC(C)c1ccc(N2CCN(C(=O)c3ccccc3NC(=O)/C=C(\C(=O)O)c3ccccc3)CC2)cc1`, the inhibition is 102% (active) in test [1] and 62.4% (active) in test [2].
With `Cc1ccc(-c2cc(C(=O)NCc3cn(C)nc3C)c3cc(Br)ccc3n2)cc1`, the values for the activation in test [3], in test [4] and in test [5] were 25.7% (active), 15.9% and 16.9%, respectively.
On the same counts, the results for `CCn1c(=O)cc(SCC(=O)NCc2ccc3c(c2)OCO3)c2ccccc21` are 22.7% (active), 15.8% and 18.1%.
For `COc1ccc(-c2csc(NC3OC(=O)c4ccccc43)n2)cc1` (stereo not given), the results for the inhibition in test [1] and in test [2] were 19.3% and -6.85%, respectively.
As for `COC(=O)Cn1cc(C(=O)c2cccs2)c2ccccc21`, the figures for the activation in test [3], in test [4] and in test [5] were -2.1%, 0.95% and 0.74%, respectively.
On the same counts, the results for `NC(=O)CSc1oc(-c2cccs2)nc1S(=O)(=O)c1ccccc1` are 40.9% (active), 34.8% (active) and 26.5% (active).

In general, inhibition refers to the relative decrease from the control value, in per cent.
